# Experimental data from PubChem BioAssay (NCI).
# Where “and” joins values, the source holds several entries; their conditions need not be identical. Equal entries are not always repeated. Compounds without any hit were thinned out: in the full panel of roughly 83,000, 20% have a hit.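 Note: values are percent growth. 100 is the growth of untreated cells, values between 100 and 0 indicate rising inhibition; between -100 and 0 indicates cell death.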 Calls of active or inactive are those of the source. The calls were made as follows: active = growth percent below 10; inactive = the rest.
# Tested on: MDA-MB-468 breast
# Experiment: NCI-60 one-dose screen, 48 h (100 = growth as untreated, 0 = no growth, -100 = all killed)
# Settings: 10 µM unless noted
row,SMILES,growth
1,Cc1ccc(C23CCC(=O)N2CCc2cncn23)cc1 (stereo not given),85.2% (inactive)
2,CC(CN(C)C)CN1c2ccccc2Sc2ccccc21 (stereo not given),40.2% (inactive) and 73.1% (inactive) and 64% (inactive)
3,Cc1cccc(NC(=O)Nc2ccc(-c3ccc4c(c3)NC(=O)/C4=C\c3ccc[nH]3)cc2)c1,-0.651% (active)
4,CN[C@@H](CCCNC(N)=NC/C=C(/C)CCC=C(C)C)C(=O)N(C)[C@@H](CCCNC(N)=NCC=C(C)C)C(=O)N[C@H](C)[C@H](OS(=O)(=O)O)c1ccc(OS(=O)(=O)O)c(COS(=O)(=O)O)c1,97.3% (inactive)
5,COCCNc1ccc2c3c(cccc13)C(=O)N(CCN(C)C)C2=O,45.2% (inactive)
6,CCCN1C(=O)N(CCC)C2C1NC(=S)N2/N=C/C=C/c1ccccc1OC (stereo not given),1.14% (active)
7,Cc1ccc(OCCn2c(C)nn(-c3ccc(Cl)cc3)c2=O)cc1,124% (inactive)
8,Nc1n[nH]c2cccc(C#Cc3cccc(C(=O)Nc4cc(CN5CCOCC5)cc(C(F)(F)F)c4)c3)c12,89.7% (inactive)
9,CCCOCc1cn[nH]n1,105% (inactive)
10,COc1cc(-c2nc(SCCC(C)C)nc(Nc3ccccc3)c2C#N)cc(OC)c1OC,112% (inactive)
11,CCCC(=O)CC(C)=O.CCCC(=O)CC(C)=O.[Cu],107% (inactive)
12,CCC(CCNc1cc(OC)cc2cccnc12)CN1C(=O)c2ccccc2C1=O (stereo not given),7.31% (active)
13,C=C1CCC2C3(C)COC(c4cccc(Cl)c4)OC3CCC2(C)C1/C=C/C1=CCOC1=O (stereo not given),43.6% (inactive)
14,N#CC1=C(N)Oc2c(ccc3ccccc23)C1c1ccccc1Cl (stereo not given),8.77% (active)
15,CCN(c1ccc(Cl)cc1)c1nc(-c2ccc([N+](=O)[O-])cc2)cs1,83.8% (inactive)
16,O=C(/C=C/c1ccccc1)Oc1ccc(/C=C/c2cc(OC(=O)/C=C/c3ccccc3)cc(OC(=O)/C=C/c3ccccc3)c2)cc1,99.4% (inactive)
17,CCOc1c(C#N)c(Nc2ccc(S(N)(=O)=O)cc2)c(C#N)c2nnc(C)n12,105% (inactive)
18,Cc1c(Cl)cccc1NC(=O)c1sc2nc3c(cc2c1N)CCCCC3,22.4% (inactive)
19,O=C(Nn1c2c(sc1=NCc1ccccc1)C(=O)c1ccccc1C2=O)c1cc2ccc1CCc1ccc(cc1)CC2,80% (inactive)
20,COc1ccc2c(c1)c(-c1nn3cc(-c4ccncc4)nc3s1)cn2C,79.3% (inactive)

row,SMILES,growth
1,CC(C)NC(=O)c1cc(-c2ccc(NC(=O)Nc3ccc(N4CCOCC4)c(C(F)(F)F)c3)cc2)nc2cccnc12,92.1% (inactive)
2,O/N=C1\c2ccccc2-c2ccc(F)cc21,9.23% (active)
3,Clc1nc(Cl)c2ncn(-c3ccccc3)c2n1,3.71% (active)
4,Cc1c(C(N)=O)sc2ncn(Cc3ccccc3)c(=O)c12,99% (inactive)
5,N#Cc1c(-c2ccc(O)cc2)c2c(N)nn(-c3ccccc3)c2[nH]c1=O,111% (inactive)
6,COc1ccc(/C=C2\CCC/C(=C\c3ccc(OC)c(OC)c3)C2=O)cc1OC,-16.6% (active)
7,CCCCCCCCCCCCC[N+](C)(C)Cc1ccccc1,-25.3% (active)
8,Cc1ccc(O)c(C(=O)c2ccccc2Cl)c1,106% (inactive)
9,COc1ccc2nc3cc(Cl)ccc3c(NCCCNC(C)=O)c2c1,39.5% (inactive)
10,CCCCOC(OCCCC)c1ccccc1,104% (inactive)
11,O=C(O)C(Cc1ccccc1)N1C(=O)/C(=C/C(Cl)=C/c2ccc([N+](=O)[O-])cc2)SC1=S (stereo not given),-12.8% (active)
12,N/C(=N\C(N)=N\c1nc2ccccc2s1)c1ccnc(Cl)c1,51.9% (inactive)
13,O=C(N=Nc1c(O)[nH]c2ccccc12)c1cc(-c2ccccc2)on1,109% (inactive)
14,CN(C)CCCC1(c2ccc(F)cc2)OCc2cc(-c3cc4ccccc4s3)ccc21 (stereo not given),-8.95% (active)
15,O=C1c2cc(Cl)ccc2-c2c(O)cc(Cl)cc21,48.6% (inactive)
16,CN[C@@H]1C[C@H]2O[C@@](C)([C@@H]1OC)n1c3ccccc3c3c4c(c5c6ccccc6n2c5c31)C(=O)N[C@H]4O,-56.3% (active)
17,Cn1cc(-c2nc(-c3c[nH]c4ccncc34)cs2)c2cc(F)ccc21,-72.8% (active)
18,Cc1c(CN2CCN(C(=O)[C@H](C)O)CC2)sc2c(N3CCOCC3)nc(-c3cnc(N)nc3)nc12,-49.6% (active)
19,O=C(Nc1ccc(-n2cc(-c3ccncc3)c(-c3ccc(Cl)c(O)c3)n2)cc1)c1ccc(Cl)c(Cl)c1,54.2% (inactive)
20,COc1cc(C=O)ccc1OC1OC(COC(C)=O)C(OC(C)=O)C(OC(C)=O)C1OC(C)=O (stereo not given),100% (inactive)
